Measurements published in PubChem BioAssay (NCI).
About 79,000 compounds went through this panel and 15% of them were active in at least one assay; those are over-represented in the sample as a whole. Unmarked numbers belong to inactive results. Calls of active or inactive are those of the source. No stated cut-off is given here; in the data, active means growth inhibition above about 70%; inactive means the rest.

What was measured:
[1] = NCI Yeast Anticancer Drug Screen. Data for the rad50 strain (AID 155);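 further: 0% = growth of vehicle-only cultures of the same strain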; settings: S. cerevisiae rad50 strain growth inhibition, active compounds read high
How it was run: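 Inhibition values express reduced yeast growth in compound-treated cultures relative to vehicle-treated controls.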

[2] = NCI Yeast Anticancer Drug Screen. Data for the mec2-1 strain (AID 157); settings: S. cerevisiae mec2-1 strain, active compounds read high
How it was run: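 Yeast mec2-1 mutant treated with compound. Readout: growth inhibition vs vehicle controls.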

[3] = NCI Yeast Anticancer Drug Screen. Data for the sgs1 mgt1 strain (AID 161);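 further: 0% = growth of cultures given vehicle only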; settings: S. cerevisiae sgs1 mgt1 strain, active compounds read high
How it was run: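 Read-out: growth inhibition vs vehicle controls. Cells: mutant yeast strain deficient in DNA damage repair.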

[4] = NCI Yeast Anticancer Drug Screen. Data for the cln2 rad14 strain (AID 165);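 further: 0% = growth equal to vehicle treated cultures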; settings: S. cerevisiae cln2 rad14 strain, active compounds read high
How it was run: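 cln2 rad14 yeast strain; compound exposure; growth inhibition read vs vehicle controls.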

[5] = NCI Yeast Anticancer Drug Screen. Data for the bub3 strain (AID 167); settings: S. cerevisiae bub3 mutant strain, active compounds read high
How it was run: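 Steps: expose the mutant yeast strain to compound; grow alongside vehicle-treated cultures; measure growth; express inhibition against the vehicle cultures.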

[6] = NCI Yeast Anticancer Drug Screen. Data for the mlh1 rad18 strain (AID 175); settings: S. cerevisiae mlh1 rad18 strain growth inhibition, active compounds read high
How it was run: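 Yeast w/ defined DNA-repair lesions; compound exposure; growth vs vehicle controls → % inhibition.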

[7] = at 5.0 µM (retest, dose inferred, filed as 0.5)
[8] = at 50.0 µM (retest, dose inferred, filed as 5.0)

Compound | growth inhibition [1, 7] [%] | growth inhibition [1, 8] | growth inhibition ([1]; at 50.0 µM) | growth inhibition [2, 7] [%] | growth inhibition [2, 8] | growth inhibition ([2]; at 50.0 µM) | growth inhibition [3, 7] [%] | growth inhibition [3, 8] | growth inhibition ([3]; at 50.0 µM) | growth inhibition [4, 7] [%] | growth inhibition [4, 8] | growth inhibition ([4]; at 50.0 µM) | growth inhibition [5, 7] [%] | growth inhibition [5, 8] | growth inhibition ([5]; at 50.0 µM) | growth inhibition [6, 7] [%] | growth inhibition [6, 8] | growth inhibition ([6]; at 50.0 µM)
CN(C)c1ccccc1[CH2][Ga]([Cl])[CH2]c1ccccc1N(C)C | 15 | 96% (active) | 88.9% (active) | -1 | 98% (active) | 92.6% (active) | 13 | 51% | 90.8% (active) | 16 | 98% (active) | 90.3% (active) | 9 | 97% (active) | 91.3% (active) | 26 | 98% (active) | 89.2% (active)
Nc1nc2ccccc2cc1C(=O)O | -162 | -150% | -2.25% | -49 | -47% | 19.3% | -61 | -55% | -7.95% | -54 | -48% | 63.5% | -69 | -70% | 12.5% | -140 | -107% | 3.9%
CCCCCC[C@@H](O)C/C=C\CCCCCCCC(=O)OCCCC | -2 | -7% | 23.6% | -4 | -7% | 26.1% | -1 | -5% | 23.6% | -3 | -8% | 75.8% (active) |  |  |  | 0 | 1% | 23.9%
C[n+]1c(-c2ccc(/C=N/NC(=O)c3ccc(C(=O)N/N=C/c4ccc(-c5cn6ccccc6[n+]5C)cc4)nc3)cc2)cn2ccccc21 | 35 | 99% (active) | 99.2% (active) | 14 | 99% (active) | 98.8% (active) | 35 | 99% (active) | 98.8% (active) |  |  |  | 24 | 99% (active) | 98.9% (active) | 50 | 99% (active) | 99.1% (active)
CCCCN(c1ccccc1)c1ncnc2c1ncn2C | 1 | 83% (active) | 89.7% (active) | -3 | 86% (active) | 79.8% (active) | 0 | 86% (active) | 89% (active) | 0 | 76% (active) | 74.2% (active) | 6 | 88% (active) | 79.2% (active) | 5 | 89% (active) | 89.9% (active)
N=C(N)Cc1ccc(NC(=O)c2ccc(C(=O)Nc3ccc(CC(=N)N)cc3)cc2)cc1 | 3 | -8% | 21.4% | 2 | 14% | 34.2% | -11 | -21% | 78.4% (active) | -7 | -16% | 14.7% |  |  |  | 2 | -49% | 27.9%
CCCCCc1cc(Cl)cc(Cl)c1O | -5 | 45% | 60.1% | -23 | 0% | 10.1% | -5 | 26% | 67.5% | 0 | -6% | -13.2% | -22 | -22% | 9.05% | -3 | 18% | 62.1%
CC(=Nc1ccc(S(=O)(=O)c2ccc(N=C(C)N3CCCCC3)cc2)cc1)N1CCCCC1 | 0 | 2% | -0.05% | -1 | -1% | 4% | -2 | 1% | -6.45% | -5 | -2% | -10.5% |  |  |  | -2 | -5% | -2.15%
O=C(O)C/C(=C\c1ccco1)C(=O)O | -8 | 9% | 44.9% | -4 | -9% | -11.5% | -4 | -2% | -30.6% | -1 | -1% | 38% | -8 | -13% | -27.9% | -4 | -7% | -16.4%
O=C(N/N=C/c1ccc2c(c1)OCO2)c1ccc([N+](=O)[O-])cc1 | 3 | 2% | 5.35% | -14 | -15% | 14.5% | 8 | 7% | 14.8% | 4 | 5% | 30.7% |  |  |  | 3 | 13% | 57%
c1ccc(C(CNCCN2CCCCCC2)C2CCCCC2)cc1 (stereo not drawn) | 21 | 12% | 82.5% (active) | 13 | 22% | 44.6% | 26 | -9% | 89.8% (active) | 10 | 16% | 74.7% (active) | 22 | 20% | 66.5% | 18 | 23% | 87.2% (active)
